Where “and” joins values, the source holds several entries; their conditions need not be identical. Equal values may be shown once. Records with an inconclusive call do not appear. Values without a mark were called inactive. Calls of active or inactive are those of the source. The call rests on the fitted dose curve; in most records, active means well fitted inhibition curve with a large enough effect; inconclusive means small, poorly fitted or top-dose-only effect; inactive means flat fitted curve, though single readings scatter.
tested on: CP203; test: qHTS profiling for inhibitors of Plasmodium falciparum proliferation (AID 504749); further: nearly all actives have a fitted effect of over 60% in size;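 on activity, negative = inhibition: 0% = DMSO vehicle and full inhibition = artemisinin control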; conditions: P. falciparum in erythrocytes, SYBR Green DNA, 72 h; series mostly up to 28.7 µM; activity, negative = inhibition: at the top concentration
Source text: NIH National Institute of Allergy and Infectious Diseases [NIAID] NIH Chemical Genomics Center [NCGC] MLPCN Grant: None Assay Provider: Xinzhuan Su, NIAID NCGC Assay Overview: Plasmodium falciparum is a virulent malarial parasite that kills 1-2 million people worldwide each year. Transmitted by mosquitoes, the sporozoite form of the parasite enters the blood stream to infect hepatocytes, where they become merozoites that infect red blood cells (erythrocytes). Within erythrocytes, merozoites begin a […] cycle of growth and division, after which the parasite is released to infect new red blood cells. Gametocytes, which form within erythrocytes as well, circulate in the bloodstream and are ingested by the mosquito, thereby completing the life cycle. To profile malarial isolates for differential chemical responses and to identify inhibitors of malarial growth, an assay that measures P. falciparum growth and replication within erythrocytes was employed. This assay uses a DNA binding fluorescent dye (SYBR Green) to detect parasite DNA following cell lysis. Because mature erythrocytes lack DNA, only Plasmodium-derived DNA is detected.
NCGC Assay Protocol Summary: The SYBR Green viability assay was adapted from a method described previously (Plouffe et al., 2008). For screening 3 ul culture medium was dispensed into 1536 well black clear bottom plates (Aurora Biotechnologies) using a Multidrop Combi (Thermo Fisher Scientific Inc.), 23 nL compounds in DMSO were added by a pin tool (Kalypsys), and 5 ul of erythrocytes infected with P. falciparum (0.3% parasitemia, 2.5% hematocrit final concentration) were added. The plates were incubated at 37 C in a humidified incubator in 5% CO2 for 72 h, and 2 ul lysis buffer (20 mM Tris HCl, 10 mM EDTA, 0.16% saponin, 1.6% triton X, 10X SYBR Green I supplied as 10,000X […] by Invitrogen) was added to each well. The plates were mixed for 25 sec with gentle shaking and incubated overnight at room temperature in the dark. The following morning, fluorescence intensity at 485(14) nm excitation and 535(25) nm emission wavelengths was measured on an EnVision (Perkin Elmer) plate reader. Plate reads were normalized relative to the control inhibitor (0.29 uM artemisinin) and vehicle (DMSO) wells present on each plate and then corrected by an algorithm using vehicle-only control plates at the beginning and end of the compound plate stack.
Potency means the concentration at half of the fitted maximal effect.

| SMILES | activity, negative = inhibition | Potency |
| --- | --- | --- |
| NCc1cccnc1 | -0.637% | – |
| Cc1ncc2n1-c1ccc(Cl)cc1C(c1ccccc1F)=NC2 | 20.6% | – |
| NC(=O)CN1CCCC1=O | -2.33% [at 12.8 µM] | – |
| CC(C)C(Br)C(=O)NC(N)=O (stereo not given) | -0.946% | – |
| Cc1ccc(N=CN(C)C=Nc2ccc(C)cc2C)c(C)c1 | 8.06% | – |
| CC[n+]1c(-c2ccccc2)c2cc(N)ccc2c2ccc(N)cc21 | – | 213 nM (active) and 675 nM (active) |
| CCCCCCCCCCCC[N+](C)(C)CCOc1ccccc1 | – | 10.7 µM (active) |
| C[C@]12Cc3nonc3C[C@@H]1CC[C@@H]1[C@@H]2CC[C@@]2(C)[C@H]1CC[C@]2(C)O | -9.8% | – |
| CCN(Cc1ccc(Cl)nc1)/C(=C/[N+](=O)[O-])NC | 5.13% | – |
| CCC1(CC)C(=O)NC(=O)NC1=O | 3.22% | – |
| C[C@H]1C(=O)O[C@@H]2CCN3CC=C(COC(=O)[C@](C)(O)[C@]1(C)O)[C@H]23 | 0.431% | – |
| CCN(CC)C(C)C(=O)c1ccccc1 (stereo not given) | -0.318% | – |
| CCCCCCCCC(=O)NCc1ccc(O)c(OC)c1 | -1.33% | – |
| C[N+]1(CCC(C(N)=O)(c2ccccc2)c2ccccc2)CCCCC1 | 1.42% | – |
| CCN(CC)CCOC(=O)C(C)(c1ccccc1)c1ccccc1 | – | 7.57 µM (active) |
| C[C@]12CC[C@H]3[C@@H](CC=C4C[C@@H](O)CC[C@@]43C)[C@@H]1CC[C@@H]2O | 7.39% | – |
| O=C(CCCN1CCC(n2c(=O)[nH]c3ccccc32)CC1)c1ccc(F)cc1 | – | 4.55 µM (active) |
| CCS(=O)(=O)C(C)(C)S(=O)(=O)CC | 4.31% | – |
| COP(=S)(OC)Oc1ccc(Sc2ccc(OP(=S)(OC)OC)cc2)cc1 | 3.82% | – |
| CC(C)[N+](C)(CCC(C(N)=O)(c1ccccc1)c1ccccc1)C(C)C | 4% [at 12.8 µM] | – |

| SMILES | activity, negative = inhibition | Potency |
| --- | --- | --- |
| ClC1=C(Cl)C2(Cl)C(CBr)CC1(Cl)C2(Cl)Cl (stereo not given) | -8.97% | – |
| CN1C[C@@H](NS(=O)(=O)N(C)C)C[C@@H]2c3cccc4c3c(cn4C)C[C@H]21 | -11.2% | – |
| COP(=O)(OC)OC=C(Cl)Cl | -6.3% | – |
| CCC1(c2ccccc2)CCC(=O)NC1=O (stereo not given) | -7.34% | – |
| CC(C)NCC(O)c1ccc(N)c(C#N)c1 (stereo not given) | -5.58% | – |
| CN(C)C(=S)SSC(=S)N(C)C | – | 4.78 µM (active) |
| CC(C)(C)OC(=O)c1ncn2c1[C@@H]1CCCN1C(=O)c1c(Br)cccc1-2 | -0.117% | – |
| Oc1c(Br)cc(Br)cc1Br | 1.72% | – |
| Cc1c(Cl)c(=O)oc2cc(OP(=O)(OCCCl)OCCCl)ccc12 | – | 8.49 µM (active) |
| C[N+](C)(C)CCOC(=O)C(O)(c1ccccc1)c1ccccc1 | 10.7% | – |
| COC(=O)C1=CCCN(C)C1 | 8.46% | – |
| O=C(NC(=O)c1c(F)cccc1F)Nc1cc(Cl)c(OC(F)(F)C(F)C(F)(F)F)cc1Cl (stereo not given) | -18.2% | – |
| COc1ccc(C(=O)N2CCCC2=O)cc1 | -12% | – |
| CC(C)(O)C(Cl)(Cl)Cl | – | 10.7 µM (active) |
| c1ccc2nc(N3CCNCC3)ccc2c1 | -0.664% | – |
| C=CCOC(Cn1ccnc1)c1ccc(Cl)cc1Cl (stereo not given) | – | 9.53 µM (active) |
| CN1C(=O)CN=C(c2ccccc2)c2cc([N+](=O)[O-])ccc21 | -0.291% | – |
| CNC(=O)NC(O)C(Cl)(Cl)Cl (stereo not given) | -3.23% | – |
| CNC(=O)Oc1cccc2ccccc12 | -9.52% | – |
| OC(c1ccccc1)(c1ccccc1)C1CCNCC1 | -8.79% [at 12.8 µM] | – |
